Screening results from PubChem.
FadD28 binding – inhibitors of FadD28 bisubstrate probe binding, primary screen, biochemical, fluorescence polarization, single point | 360,000 tested, 0.22% active | inhibition, % at 12.5 µM; in the data active means inhibition above about 8.5%, passing the limit was not always enough
Mtb BioA inh – M. tuberculosis BioA enzyme inhibitors, primary screen, biochemical, plate reader, single point, HTS; purified M. tuberculosis BioA enzyme; 360,000 tested, 0.096% active; inhibition, % at 9.99 µM; AID 602481, 2012; in the data active means inhibition above about 40%
TcdB inh – TcdB glycohydrolase inhibitors, primary screen, biochemical, single point, plate reader | Toxin B (Clostridioides difficile), P18177 | TcdB glycohydrolase enzymatic assay | inhibition, % at 9.99 µM | 350,000 tested, 0.24% active | AID 652162, 2013; in the data active means inhibition above about 10%
Target sequence (P18177 whole entry, looked up): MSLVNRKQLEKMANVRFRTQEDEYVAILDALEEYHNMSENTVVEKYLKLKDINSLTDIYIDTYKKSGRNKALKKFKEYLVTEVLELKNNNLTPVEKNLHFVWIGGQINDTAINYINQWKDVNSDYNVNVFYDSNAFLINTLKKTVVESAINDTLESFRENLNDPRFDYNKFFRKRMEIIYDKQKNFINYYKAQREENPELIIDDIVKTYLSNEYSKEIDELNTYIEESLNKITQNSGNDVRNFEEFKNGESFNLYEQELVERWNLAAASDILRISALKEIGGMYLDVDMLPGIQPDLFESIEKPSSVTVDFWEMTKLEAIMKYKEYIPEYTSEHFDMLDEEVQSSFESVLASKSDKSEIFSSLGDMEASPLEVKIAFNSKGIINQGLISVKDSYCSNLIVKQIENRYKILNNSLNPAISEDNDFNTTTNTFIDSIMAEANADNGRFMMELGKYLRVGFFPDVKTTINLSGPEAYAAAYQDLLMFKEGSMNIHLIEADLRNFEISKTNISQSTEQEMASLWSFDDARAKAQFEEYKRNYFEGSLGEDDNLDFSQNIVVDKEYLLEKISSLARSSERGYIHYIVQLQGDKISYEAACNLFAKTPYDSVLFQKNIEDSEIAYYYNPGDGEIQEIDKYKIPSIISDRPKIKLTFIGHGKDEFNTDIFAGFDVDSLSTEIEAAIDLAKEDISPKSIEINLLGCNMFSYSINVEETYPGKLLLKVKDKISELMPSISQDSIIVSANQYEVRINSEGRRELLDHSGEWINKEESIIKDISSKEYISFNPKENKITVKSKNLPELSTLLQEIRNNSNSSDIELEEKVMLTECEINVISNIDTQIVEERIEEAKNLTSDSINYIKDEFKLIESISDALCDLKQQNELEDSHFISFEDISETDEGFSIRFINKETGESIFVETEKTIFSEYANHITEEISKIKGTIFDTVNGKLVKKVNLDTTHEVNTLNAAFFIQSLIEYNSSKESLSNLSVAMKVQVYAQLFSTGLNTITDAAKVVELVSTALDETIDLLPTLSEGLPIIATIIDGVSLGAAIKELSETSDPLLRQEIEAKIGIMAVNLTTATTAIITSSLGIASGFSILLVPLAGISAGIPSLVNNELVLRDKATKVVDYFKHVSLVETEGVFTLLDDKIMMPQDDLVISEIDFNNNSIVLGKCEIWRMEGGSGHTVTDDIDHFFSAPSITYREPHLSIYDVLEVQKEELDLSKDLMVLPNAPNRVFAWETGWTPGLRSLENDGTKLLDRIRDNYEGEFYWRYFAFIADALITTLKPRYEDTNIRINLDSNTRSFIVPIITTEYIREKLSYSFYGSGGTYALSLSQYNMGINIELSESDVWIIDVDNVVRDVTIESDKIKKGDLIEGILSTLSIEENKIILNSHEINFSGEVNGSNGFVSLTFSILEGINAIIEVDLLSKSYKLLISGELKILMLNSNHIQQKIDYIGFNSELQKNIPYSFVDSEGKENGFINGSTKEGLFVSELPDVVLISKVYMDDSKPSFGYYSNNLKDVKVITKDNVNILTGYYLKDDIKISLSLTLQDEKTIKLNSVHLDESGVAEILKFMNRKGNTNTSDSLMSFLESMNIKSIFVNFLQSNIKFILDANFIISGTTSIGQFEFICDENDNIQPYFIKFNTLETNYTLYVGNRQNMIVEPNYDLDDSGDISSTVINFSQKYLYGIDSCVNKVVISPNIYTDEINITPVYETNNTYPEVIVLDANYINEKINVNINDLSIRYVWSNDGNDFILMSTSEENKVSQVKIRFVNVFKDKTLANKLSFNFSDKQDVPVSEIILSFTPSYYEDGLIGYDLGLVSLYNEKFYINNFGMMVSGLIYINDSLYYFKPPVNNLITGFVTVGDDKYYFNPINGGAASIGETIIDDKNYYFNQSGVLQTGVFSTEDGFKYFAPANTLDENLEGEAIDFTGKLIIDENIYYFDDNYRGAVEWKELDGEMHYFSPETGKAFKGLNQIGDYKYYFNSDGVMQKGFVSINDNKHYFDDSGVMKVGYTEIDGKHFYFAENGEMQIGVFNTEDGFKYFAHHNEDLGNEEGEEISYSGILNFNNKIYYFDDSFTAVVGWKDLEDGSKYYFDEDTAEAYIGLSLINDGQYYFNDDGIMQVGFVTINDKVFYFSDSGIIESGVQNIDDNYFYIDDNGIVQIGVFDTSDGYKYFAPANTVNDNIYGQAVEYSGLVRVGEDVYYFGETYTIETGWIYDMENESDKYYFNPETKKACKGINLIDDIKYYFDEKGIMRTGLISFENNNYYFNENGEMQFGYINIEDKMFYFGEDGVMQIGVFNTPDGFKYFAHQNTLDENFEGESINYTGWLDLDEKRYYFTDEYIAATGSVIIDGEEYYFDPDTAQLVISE
Y pestis TopoI – Yersinia pestis topoisomerase I inhibitors, primary screen, biochemical, cleavage product accumulation, plate reader, single point; DNA topoisomerase I (Yersinia pestis CO92); Y. pestis Topo-I cleavage product accumulation; activity, % at 10 µM; 360,000 tested, 0.064% active; AID 504884, 2011; in the data active means activity above about 50%, passing the limit was not always enough
Vc quorum ag-1 – inducers of Vibrio cholerae quorum light production without autoinducers, primary screen, BH1578 luxS cqsA deficient, single point; V. cholerae BH1578 lux reporter, luminescence, 6 h; activation, % at 18.7 µM; 350,000 tested, 0.16% active; AID 588436, 2011; in the data active means activation mostly above about 9.7%, no sharp cut-off
Vc quorum ag-2 – V. cholerae lux activation without autoinducers – BH1578 luxS cqsA deficient, cherry-pick, plate reader, dose response; shares compounds with Vc quorum ag-1; V. cholerae BH1578 lux reporter, luminescence, 6 h; activation, % at 50 µM; 620 tested, under 10 active; AID 602243, 2012; call rule not given here
HeLa 24h tox – HeLa cell cytotoxicity, dose response, cytotoxicity control, 24 h, dry powder; shares compounds with Vc quorum ag-1; HeLa viability, CellTiter-Glo ATP luminescence; activity change, negative = cytotoxicity, % at 35 µM; 25 tested, under 10 active; AID 624140, 2012;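 active means signal drop with fitted half-maximal concentration at or below twice the highest valid dose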
An asterisk follows results filed as active; i = inactive; / = not tested or not shown; + = active, no number. Sampled rows, rich in hits. Any-hit rate of the full collection: about 0.61%.

SMILES	FadD28 binding	Mtb BioA inh	TcdB inh	Y pestis TopoI	Vc quorum ag-1	Vc quorum ag-2	others
O=C(Nc1cccc(Cl)c1)Nc1ccc(Cl)cn1	-2	1	/	1	32*	-1
CCCOc1ccc(C2C(C(=O)c3ccc(C)o3)=C(O)C(=O)N2CCN2CCOCC2)cc1OC (stereo not given)	-1	-4	/	1	17*	200
C#CCOCCOCCOCCNc1nc(N2CCOCC2)nc(N2CCN(C(=O)CCCCCCCCCCNC(=O)[C@H]([C@@H](C)CC)n3cc(CCCCN=C(N)N)nn3)CC2)n1	-3	2	0	0	-3	/
COCC#Cc1cnc2c(c1)C(=O)N([C@@H](C)CO)C[C@H](C)[C@@H](CN(C)C(=O)c1cnccn1)O2	/	0	1	/	/	/
CC1(C(=O)N2CCN(c3ccc([N+](=O)[O-])cc3)CC2)CC1(Cl)Cl (stereo not given)	0	7	1	3	25	2
COC(=O)c1cc(NC(=O)C2CC=CCC2C(=O)O)cc(C(=O)OC)c1 (stereo not given)	-1	-1	/	2	7.6*	1
CCOc1ccc(S(=O)(=O)N(CCO)CCO)cc1-c1nc2c(C(C)(C)C)nn(C)c2c(=O)[nH]1	0	/	/	6	12	0
Cc1cccc(NC(=O)CN(C)S(=O)(=O)c2cnc[nH]2)c1	-3	3	/	-1	i	/
C[C@H](CO)N1C[C@H](C)[C@@H](CN(C)S(=O)(=O)c2cccs2)Oc2ccc(NC(=O)Cn3cnnn3)cc2CC1=O	/	3	0	/	/	/
C[C@@H]1CCCCO[C@H](CN(C)S(=O)(=O)c2cccs2)[C@H](C)CN([C@H](C)CO)C(=O)c2cc(NS(=O)(=O)c3ccccc3)ccc2O1	/	-2	-4	/	/	/
O=C(C[C@H]1C[C@@H]2c3cc(NC(=O)c4ccc5c(c4)OCO5)ccc3O[C@@H]2[C@H](CO)O1)NCc1cccc(F)c1	/	-1	8	/	/	/
Cc1cc(C)c(S(=O)(=O)Nc2ccccn2)c(C)c1	-4	-3	0	-2	52*	0
O=C(COc1c(Br)cc(Br)c2cccnc12)N1CCCCC1	-3	/	2	12	-1	/
O=c1oc2c(CN3CCOCC3)c(O)c(Cl)cc2c2c1CCC2	-1	0	/	-9	31*	4
CCS(=O)(=O)c1ccc(O)c(NC(=O)/C=C/c2ccccc2)c1	1	/	2	3	0	/
COc1cc([N+](=O)[O-])c(OC)cc1Nc1ccccc1C(=O)O	/	/	0	/	/	/
CCc1c(C)sc(NC(=O)c2cccs2)c1C(=O)OC(C)C	-4	/	/	14	i	/
COc1ccc(S(=O)(=O)N2CCCC(C(=O)NCc3ccc(F)cc3)C2)cc1 (stereo not given)	-2	-1	0	8	-1	/
Cn1c(=O)c2cc(NC(=S)NC3CC3)ccc2n1Cc1cccc(C(F)(F)F)c1	0	4	1	6	i	/
COc1ccccc1N1CCN(C(=O)c2cc3c(s2)CCC3)CC1	-3	/	/	24	12	0
COc1cc(C2N(c3ccccn3)C(=O)C3CCCN32)cc(OC)c1OC (stereo not given)	1	0	/	8	26*	0
CCCCc1cc2c(cc1NC(=O)CN1CCCCC1)OCCO2	0	-1	0	19	14	0
C[C@@H]1CCCCO[C@@H](CN(C)C(=O)Nc2ccc(F)cc2)[C@H](C)CN([C@H](C)CO)C(=O)c2cc(NS(=O)(=O)c3ccc(Cl)cc3)ccc2O1	/	0	1	/	/	/
CCOC(=O)CC(=O)Nc1nnc(C(C)C)s1	-2	0	/	-1	17*	0
COCC(=O)N1[C@H](C#N)[C@@H](c2ccccc2-c2cccc(C)c2)[C@@H]1CO	/	/	1	/	/	/
SMILES	FadD28 binding	Mtb BioA inh	TcdB inh	Y pestis TopoI	Vc quorum ag-1	Vc quorum ag-2	others
C[C@@H]1CN([C@@H](C)CO)C(=O)c2cc(C#C[C@@H](C)O)cnc2O[C@H]1CN(C)C(=O)Cc1ccncc1	/	0	0	/	/	/
CCC(=O)N1[C@H](CO)[C@@H]2c3ccccc3N(C(=O)c3cnccn3)C[C@@H]21	/	1	0	/	/	/
C[C@@H]1CN([C@H](C)CO)C(=O)c2cc(NC(=O)Nc3ccc(C(F)(F)F)cc3)ccc2O[C@H]1CN(C)C(=O)NC1CCCCC1	/	4	-1	/	/	/
Cc1ccc(S(=O)(=O)N(C)C[C@@H]2OCCCC[C@H](C)Oc3ccc(NC(=O)NC(C)C)cc3C(=O)N([C@H](C)CO)C[C@@H]2C)cc1	/	1	2	/	/	/
CN(C)C(=O)c1cccc(-c2ccc([C@@H]3[C@H]4CN(C(=O)C5CCCCC5)CC(=O)N4[C@H]3CO)cc2)c1	/	/	-7	/	/	/
Cc1nn(CC(O)CN2c3ccccc3Sc3ccccc32)c(C)c1Br (stereo not given)	-1	0	/	1	25*	0
O=C(c1cc(-c2cccs2)nn1-c1ccccc1)N1CCN(S(=O)(=O)c2ccccc2)CC1	1	-2	2	-5	14	0
Fc1cccc(CCN2C(=S)NC[C@@H]2Cc2ccccc2)c1	-6	2	0	34	0	/
CCCCNC(=O)c1ccccc1NC(=O)CCSc1ccccc1	0	/	/	7	12	0
COCCNc1nc2c(c(=O)n(Cc3ccc(OC)cc3)c(=O)n2C)n1C	0	0	/	2	14	0
C/C=C/c1cnc2c(c1)C(=O)N([C@H](C)CO)C[C@@H](C)[C@H](CN(C)Cc1ccccc1)O2	/	4	0	/	/	/
C[C@@H]1CN([C@H](C)CO)C(=O)Cc2cc(NS(=O)(=O)c3ccccc3)ccc2O[C@@H]1CN(C)S(C)(=O)=O	/	1	-1	/	/	/
O=C(Nc1cccc(C(=O)O)c1)Nc1cccc2ccccc12	-2	0	-1	-2	-1	/
CCCNS(=O)(=O)c1ccc(OCC(=O)OC)cc1	-2	0	/	-12	0	/
C[C@H](NC(=O)[C@@H]1[C@@H](CO)[C@@H]2Cn3c(ccc(-c4ccccc4)c3=O)[C@H]1N2C)c1ccccc1	/	2	1	/	/	/
O=C(c1ccc2c(c1)OCO2)N1CC(=O)N2[C@H](CO)[C@@H](c3ccc(C#Cc4ccccc4)cc3)[C@@H]2C1	/	/	1	/	/	/
O=C(O)c1[nH]c2ccccc2c1NS(=O)(=O)Cc1ccccc1	0	0	/	17	7	0
O=C(O)C1C2CCC(C2)C1C(=O)Nc1cc(F)ccc1F (stereo not given)	-2	0	/	4	17*	0
CC(=NO)C1CCC2C3CCC4=CC(=NO)CCC4(C)C3C(=O)CC12C (stereo not given)	-3	0	1	9	i	/
Cc1cc(C(=O)OCC(=O)NC2CCCCC2)c(C)o1	0	-2	/	2	175*	660
COc1ccc(CNC(=O)c2cccs2)cc1	-3	3	/	1	i	/
O=C(C[C@@H]1CC[C@@H]2[C@H](COC[C@@H](O)CN2Cc2nccs2)O1)NCc1ccc(Oc2ccccc2)cc1	/	-1	0	/	/	/
COc1cc(C(N)=O)cc(Br)c1OC	0	/	/	2	25*	0
COc1cc(NC(=O)C2=C(C)OCCS2)c(Cl)cc1C(=O)NCCN(C)C	-2	-1	1	-1	34*	1
CCOCCCNC(=O)C(NC(=O)c1cnccn1)c1ccc(C)cc1 (stereo not given)	1	-1	/	1	28*	2
